The text below walks through data of PubChem BioAssay AID449762 (Southern Research Specialized Biocontainment Screening …, 2010).

Out of some 330,000 compounds screened, about 1,900 (0.58%) were called active. Inconclusive results (about 4%) are left out. Only a sample is shown. Measured potencies and affinities stand elsewhere. A number with no mark means an inactive call. No stated cut-off is given here; in the data, inconclusive means inhibition above about 70% without an active follow-up result; inactive means below that.

The nature of the assay: M. tuberculosis growth inhibition, HTS (AID 449762).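 Further: bacterial growth assessed after seven days of incubation.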 As to conditions: M. tuberculosis H37Rv growth inhibition, 7H9 media; at 25 µM; active compounds read high.
`CCc1[nH]nc(C(=O)N2CCCC(C(=O)c3cccc(OC(C)C)c3)C2)c1C` (centres undefined): the inhibition is 8.32%.
On to `CCOC(=O)Cn1nc(-c2ccc(C)cc2)ccc1=O`, for which the inhibition was -1.62%.
Turning to `CCOC(=O)c1ccccc1NC(=O)CSc1cccc[n+]1[O-]`, the inhibition is -5.24%.
For the molecule `COC(=O)c1ccc(C(=O)OC)c(NC(=O)CSc2ccccn2)c1`, the inhibition was 45%.
As for `Cc1c(Cl)cccc1NC(=O)CCN1CCN(C)CC1`, the inhibition was -6.21%.
For the molecule `O=C(NCCc1ccccc1)c1c(O)c2cccc3c2n(c1=O)CC3`, the inhibition is -1.91%.
For `CCCCN(C(=O)NC(=O)Nc1ccc(C)cn1)S(C)(=O)=O` the value was -2%; for `Cc1ccc(NC(=O)CSc2nc3ccccc3c(=O)n2CCCN2CCCCC2)cc1C`, 24.1%; for `CC1CCN(CCCn2c(SCC(=O)Nc3ccccc3Cl)nc3ccccc3c2=O)CC1`, 6.66%.
In the case of `Cc1ccccc1N(Cc1cc(=O)[nH]c2ccccc12)C(=O)C(C)C`, the inhibition was -1.51%.
In the case of `C#CCCC/C(=C\C(=O)N(C)[C@H](C(=O)N(C)[C@H](C(=O)N(C)[C@H](C(=O)N(C)[C@H](C(N)=O)C(C)C)C(C)C)C(C)C)C(C)C)OC`, the inhibition is 2.88%.
For `Cc1cccc([C@@H]2[C@@H]3C(=O)N(Cc4ccccc4)C(=O)[C@@H]3[C@]3(Cc4ccccc4)C(=O)N(c4cccc(Cl)c4)C(=O)N23)c1`, the inhibition was 12.6%.
Take `Cc1cc(Cn2nc(C(=O)NCc3cccc(Br)c3)cc2-c2ccccc2)on1`: the inhibition was 25.4%.
Consider `Cc1ccc(N2C(=S)NC3c4cc(Cl)ccc4OC2(C)C3C(=O)N(C)C)cc1` (centres undefined), for which the inhibition is 0.53%.
Take `CN(C)C(=O)C1C2NC(=S)N(c3cccc(Cl)c3)C1(C)Oc1ccc(Cl)cc12` (centres undefined): the inhibition was -0.86%.
For `CSc1cccc(CN2CCN(CCC(C)C)C(CCO)C2)c1` (centres undefined), the inhibition is -6.35%.
Regarding `COc1ccc(NC(=O)c2cn(CCC#N)nc2-c2ccccc2)cc1`, the inhibition is 1.76%.
As for `Cc1nc(C)c(C(=O)N(c2ccc(F)cc2)C(C(=O)NCC2CCCO2)c2ccccc2)s1` (centres undefined), the inhibition is 6.83%.
With `Cc1onc(C(=O)N2CCN(Cc3ccccc3)CC2)c1[N+](=O)[O-]`, the inhibition is 3.07%.
Next, `CC(=N\NC(=O)c1ccccc1)/C(=N/O)C(=O)Nc1ccccc1`: 19.5%.
Turning to `O=C1C(C2=C(O)c3ccccc3C2=O)=Nc2ccccc21`, the inhibition was -18.6%.
For the molecule `O=C1C(c2c(O)[nH]c3ccccc23)=Nc2ccccc21`, the inhibition was 26.2%.
As for `O=C(CCCn1c(=O)[nH]c2cc(Cl)ccc2c1=O)NCCCN1CCCC1=O`, the inhibition was 1.6%.
For the molecule `C=CCn1c(SC)nnc1-c1ccc2ncccc2c1`, the inhibition is 0.53%.
With `COc1ccccc1OCc1ccc(C(=O)Nc2cc(OC)c(OC)c(OC)c2)o1`, the inhibition is 1.45%.
For `COc1ccc(NC(=O)c2ccc(COc3ccccc3Br)o2)cc1OC`, the inhibition is 55.9%.
Next, `O=C1CC2(CCCCC2)Oc2ccccc21`: 2.84%; `O=C(NCC1CC1)c1ccc(Oc2cc(Cl)cc(Cl)c2)o1`: 8.88%; `Fc1ccc(/C=C\c2nccc3c2[nH]c2ccccc23)cc1`: 3.87%.
For `N#Cc1ccc(/C=C\c2nccc3c2[nH]c2ccccc23)cc1` the value was 23.4%.
With `CCCn1c(SCC(=O)N2CCCc3ccccc32)nnc1-c1ccco1`, the inhibition is -5.68%.
With `CCOC(=O)c1nc(C)c(C(C)=O)s1`, the inhibition was -0.23%.
Take `C=CCN(C/C(=N\O)c1sc(C(=O)OCC)nc1C)c1cccc(Br)c1`: the inhibition was 62.6%.
Take `CCOC(=O)c1c(C)[nH]c(C(=O)OCC(=O)NCc2ccc(F)cc2)c1C`: the inhibition was -3.74%.
`COc1ccc(OC)c(Nc2nc(-c3sc(N)nc3C)cs2)c1`: the inhibition is 65.1%.
In the case of `COc1ccc(Nc2nc(-c3sc(C)nc3C)cs2)cc1`, the inhibition is 11.6%.
Consider `CCNC(=O)N(CCOC)CC1CCCN(C2Cc3ccccc3C2)C1` (centres undefined), for which the inhibition was -1.33%.
Take `Cc1cccc(CCNS(=O)(=O)c2ccc(S(=O)(=O)N3CCC(C)CC3)cc2)c1`: the inhibition was -1.34%.
As for `O=C1C(=C(O)c2ccccc2)C(=O)c2ccccc21`, the inhibition is 4.16%.
Consider `COC1=C(c2ccccc2)C(=O)c2ccccc2C1=O`, for which the inhibition was 5.34%.
As to `CC(=O)Nc1ccc(S(=O)(=O)NC2(C(F)(F)F)NC(=O)N(c3ccccc3F)C2=O)cc1` (centres undefined), the inhibition was -8.69%.
Regarding `CCOc1ccc2c(c1)C(=O)c1cc(OCC(=O)O)ccc1-2`, the inhibition was 1.9%.
`Cc1cc(OCCCCOc2ccc(S(N)(=O)=O)c(C)c2)ccc1S(N)(=O)=O`: the inhibition was 20.1%.
Next, `CCc1cc(=O)oc2cc(C)cc(OC(=O)c3ccco3)c12`: 4.45%; `Cc1nn(-c2ccccc2)c(Cl)c1C(=O)Nc1nnc(C2CCCC2)s1`: 38.7%.
Take `CCc1nnc(NC(=O)c2c(C)nn(-c3ccccc3)c2Cl)s1`: the inhibition was 25.5%.
With `O=C(NCc1ccccc1)Nc1cccn(Cc2cccc(F)c2)c1=O`, the inhibition was 5.8%.
Turning to `COC(=O)[C@@]1(Cc2ccccc2)C=C[C@@H](C)N1C(C)=O`, the inhibition was -1.39%.
For the molecule `CC(NC(=S)NCCN1CCOCC1)C12CC3CC(CC(C3)C1)C2` (centres undefined), the inhibition was -0.91%.
As to `COC(=O)C1=C(C)N(Cc2ccccc2)C(=NCc2cc(OC)c(OC)c(OC)c2)N[C@H]1c1ccccc1`, the inhibition was -1.97%.
On to `COC(=O)C1=C(C)N(Cc2ccccc2)C(=NCc2ccccc2)N[C@H]1c1ccccc1`, for which the inhibition is 28.6%.
For `CSc1ncccc1C(=O)NCc1ccc(C)cc1` the value was -4.41%; for `COC(=O)c1ccc(Cn2cc(C(F)(F)F)ccc2=O)cc1`, 38.8%; for `O=c1c([N+](=O)[O-])cc(C(F)(F)F)cn1Cc1c(Cl)cccc1Cl`, 27.9%.
As to `Cc1c(S(=O)(=O)Nc2ccc(Br)cc2)c(=O)n(C)c(=O)n1C`, the inhibition is 1.85%.
Consider `C=C(C)c1cccc(C(C)(C)NC(=O)N(Cc2ccccc2)Cc2ccco2)c1`, for which the inhibition is 0.97%.
For `Cc1coc2c(C)c3oc(=O)c(CCC(=O)NCCCn4ccnc4)c(C)c3cc12`, the inhibition was 3.77%.
For `Cc1c(CCC(=O)NCCCn2ccnc2)c(=O)oc2cc3occ(C(C)(C)C)c3cc12` the value was 19.4%; for `CCc1cccc(NS(=O)(=O)c2ccc3c(c2)N(C)CCO3)c1`, 3.34%; for `CC1=C(C(=O)OCCC#N)C(c2cc3c(cc2Br)OCO3)NC(=O)N1` (centres undefined), 0.64%.
For `CCCCCCCCCC(=O)N/N=C(\C)c1cccnc1` the value was 22.8%; for `C=CCNC(=S)N/N=C(\C)c1cccc(NC(C)=O)c1`, -1.22%; for `CCCCCCCCC(=O)N/N=C(\C)c1cccnc1`, 7.1%.
As to `C=CCNC(=S)N/N=C(\C)c1cccnc1`, the inhibition is -7.58%.
For `Cc1cc(C(=O)N2CCCC(N3CCN(c4cccc(C(F)(F)F)c4)CC3)C2)nn1C` (centres undefined) the value was 5.35%; for `CC(Oc1ccc(Cl)cc1)C(=O)N(C)CC(=O)Nc1ccc(N2CCOCC2)cc1` (centres undefined), -7.54%; for `COc1ccc(C(=O)N/N=C/c2ccc(OC)c(CN3CCCc4ccccc43)c2)cc1`, 8.38%.
With `CC1=CC(C)(C)Nc2ccc(OC(=O)c3ccco3)cc21`, the inhibition is 4.65%.
Consider `O=C(Oc1cccc(OC(=O)c2ccco2)c1)c1ccco1`, for which the inhibition is 14.2%.
Take `O=C(NCCCN1CCOCC1)Nc1ccc(Cc2ccc(NC(=O)NCCCN3CCOCC3)cc2)cc1`: the inhibition was -4.04%.
With `O=C(O)c1cccnc1SCC(=O)N1CCCc2ccccc21`, the inhibition was -17%.
Next, `COc1ccccc1N1CCN(C(=O)CNC(=O)c2ccc(Cl)cc2Cl)CC1`: 4.89%; `CCn1c(/C=C/N(C)c2ccccc2)[n+](CC)c2ccc(Cl)cc21`: 0.68%.
With `CC[n+]1c(/C=C/N(C)c2ccccc2)sc2ccc(Cl)cc21`, the inhibition was 0.95%.
In the case of `CCCC(C)NC(=O)c1c2c(nc3ccccc13)CCC2` (centres undefined), the inhibition was -4.36%.
For the molecule `Cc1cc(OC(=O)c2ccco2)c2c3c(c(=O)oc2c1)CCC3`, the inhibition is -2.68%.
As for `O=C(Oc1cc2oc(=O)c3c(c2cc1Cl)CCCC3)c1cccs1`, the inhibition was 9.78%.
Take `CN(C)c1c(N)c(=O)oc2ccccc12`: the inhibition is -9.33%.
Next, `COc1ccc(-c2nc3ccc(C)cn3c2NCc2ccccc2)cc1SC1CCCCC1`: 5.05%.
Regarding `CCCCNc1c(-c2ccc(OC)c(SC3CCCCC3)c2)nc2ccc(Cl)cn12`, the inhibition is 8.29%.
For `CN(CC(O)COCc1ccccc1F)C1CCCCC1` (centres undefined), the inhibition is -0.04%.
Regarding `Cc1ccc(C(=O)O/N=C\c2ccc(N3CCOCC3)c([N+](=O)[O-])c2)cc1`, the inhibition was 0.26%.
For `O=C(O/N=C\c1ccc(N2CCCCC2)c([N+](=O)[O-])c1)c1c(F)cccc1F` the value was 2.52%.
For `O=C(Cn1cnc([N+](=O)[O-])n1)c1ccccc1` the value was 0.7%.
Regarding `COc1ccc(Nc2cc(Nc3cccc(OC)c3)ncn2)cc1`, the inhibition was 0.6%.
On to `O=C(O)c1cccc(N/N=C/c2ccc(OC(F)(F)F)cc2)c1`, for which the inhibition is 4.3%.
As to `Cc1nc2scc(-c3ccc(C(C)C)cc3)c2c(=O)n1N`, the inhibition is 6.8%.
In the case of `Cc1nc2scc(-c3ccc(Cl)cc3)c2c(=O)n1N`, the inhibition is -5.38%.
Next, `C1=Nc2ccccc2CN1c1ccccc1`: -10.9%; `CCOc1ccc(N2C(=O)CCC2=O)cc1`: -7.32%; `CCCc1cc(N2CCC(C(N)=O)CC2)nc(-c2ccccc2)n1`: 5.28%.
`Nc1nc2ccccc2n1/N=C/c1cccnc1`: the inhibition was -4.9%.
Next, `COc1ccc(/C=N/n2c(N)nc3ccccc32)cc1OC`: 4.73%; `Cc1ccc(C(=O)Nc2nc(C(C)(C)C)cs2)s1`: 56.8%.

What is called inhibition is the change of the read-out against control, counted positive when it falls.
